# Test results from PubChem BioAssay (EPA / NIEHS).
# Results filed as inconclusive are left out. Some structures have more than one record in an assay (separate samples or runs), and their calls can disagree. Active and inactive are the calls of the source. Rule for the calls, unless noted: active = hit-call score of the fitted dose curve at least 0.9, where 1 is the maximum; inconclusive = response in the unintended direction; inactive = score below 0.9.
# How the values were obtained:
# [1] = test system: rat Norepinephrine Transporter (NET), gene 83511; experiment: NVS_TR_rNET: NovaScreen (NVS) Transporter Assay for rat Norepinephrine Transporter (NET) (AID 2283373)
# Method in brief: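 Rat forebrain membranes; radioligand binding measured by filter-based scintillation counting 1 hour after dosing. Loss of specific binding versus DMSO baseline scored; primary screen in duplicate at 25 uM, actives followed up in concentration series.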
# [2] = molecular target: human Dopamine Transporter (DAT), SLC6A3 (gene 6531) (UniProt Q01959); experiment: NVS_TR_hDAT: NovaScreen (NVS) Transporter Assay for human Dopamine Transporter (DAT) (AID 2283374);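 note: activity means loss of bound radioligand signal relative to DMSO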
# Method in brief: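 Cell-free radioligand binding to extracted human DAT protein, read 1 h after dosing by filter-based scintillation counting. Loss of specific binding scored against DMSO baseline; primary screen in duplicate at 25 uM, actives then run in concentration series.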
# [3] = molecular target: rat Serotonin Transporter (SERT), Slc6a4 (gene 25553) (UniProt P31652); experiment: NVS_TR_rSERT: NovaScreen (NVS) Transporter Assay for rat Serotonin Transporter (SERT) (AID 2283375)
# Method in brief: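 Using rat forebrain membrane SERT, test chemicals compete with a radioligand for 1 hour, and bound counts are taken by filter-based scintillation. Screening starts at 25 uM in duplicate, followed by concentration series for actives.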
# [4] = molecular target: Norway rat Vesicular Monoamine Transporter (VMAT2), neurotransmitter transporter, Slc18a2 (gene 25549) (UniProt Q01827); experiment: NVS_TR_rVMAT2: NovaScreen (NVS) Transporter Assay for Norway rat Vesicular Monoamine Transporter (VMAT2), neurotransmitter transporter (AID 2283376);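 note: actives lower the bound radioligand signal below the DMSO level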
# Method in brief: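 Rat forebrain tissue preparation used in a cell-free radioligand binding format; displacement read by filter-based scintillation counting 1 hour after dosing. Primary screen in duplicate at 25 uM, actives then run in concentration series; loss of signal versus DMSO baseline.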
# [5] = molecular target: human Norepinephrine Transporter (NET), SLC6A2 (gene 6530) (UniProt P23975); experiment: NVS_TR_hNET: NovaScreen (NVS) Transporter Assay for human Norepinephrine Transporter (NET) (AID 2283377);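 note: cell-free membrane protein extracted from CHO cells expressing human NET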
# Method in brief: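 Radioligand binding to human NET in cell-free CHO-derived protein preparations, read by filter-based scintillation counting 1 hour after dosing. Loss of signal versus DMSO baseline indicated displacement; primary screening in duplicate at 25 uM, actives then titrated.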
# [6] = molecular target: Agonist Androgen Response Element (ARE), AR (gene 367) (UniProt P10275); experiment: OT_AR_ARELUC_AG_1440: Odyssey Thera (OT) 24-hour CHO-K1 Luciferase Assay for Agonist Androgen Response Element (ARE) (AID 2283379)
# Method in brief: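 Seed CHO-K1 cells; dose compounds for 24 h; add D-luciferin plus ATP in PBS; read luminescence. Signal increase relative to vehicle defines agonist activity, with at least 3 replicate wells per sample.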
# [7] = molecular target: Estrogen receptor beta (Homo sapiens) (UniProt Q92731); experiment: OT_ER_ERbERb_1440: Odyssey Thera (OT) 24-hour HEK293T Protein-Complementation Assay for Estrogen Receptor-beta/-beta Homodimer (AID 2283380);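 note: fluorescence gain from ER beta LBD homodimer complementation read by laser scanning cytometry; scored as signal increase over DMSO baseline for both agonists and antagonists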
# Method in brief: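 HEK293T cells stably expressing human ER-beta LBD (aa 310-547) PCA homodimer pair, dosed 24 h; formaldehyde-fixed, Draq5-stained. Readout: increase in nuclear (agonist) or nuclear plus cytoplasmic (antagonist) fluorescence intensity versus DMSO, gain-of-signal fitting.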
# [8] = molecular target: Retinoic acid receptor RXR-alpha (Homo sapiens) (UniProt P19793); experiment: OT_NURR1_NURR1RXRa_0480: Odyssey Thera (OT) 8-hour HEK293T Protein Complementation Assay for Nurr1/retinoid X receptor (RXR) (AID 2283385)
# Method in brief: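 HEK293T cells expressing Nurr1 and RXRα fused to reporter fragments (protein-fragment complementation); fluorescence measured 8 h after dosing. Gain of signal fitted relative to DMSO.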
# [9] = molecular target: Retinoic acid receptor RXR-alpha (Homo sapiens) (UniProt P19793); experiment: OT_NURR1_NURR1RXRa_1440: Odyssey Thera (OT) 24-hour HEK293T Protein Complementation Assay for Nurr1/retinoid X receptor (RXR) (AID 2283386)
# Method in brief: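 HEK293T protein-fragment complementation of Nurr1 and RXRα fused to reporter fragments; compounds 24 h. Fluorescence gain from reconstituted reporter fitted versus DMSO.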
# [10] = molecular target: Peroxisome proliferator-activated receptor gamma (Homo sapiens) (UniProt P37231); experiment: OT_PPARg_PPARgSRC1_0480: Odyssey Thera (OT) 8-hour Protein-Complementation Assay for Peroxisome Proliferator-activated Receptor Gamma / SRC-1 Co-activator (AID 2283387);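 note: nuclear to cytoplasmic split Venus YFP fluorescence ratio reporting PPARg SRC-1 interaction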
# Method in brief: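 HEK293T transiently transfected with PPARg and SRC-1 fused to Venus YFP fragments, compounds 8 h at 37C. Fixed, Draq5-stained cells imaged; nuclear/cytoplasmic 488 nm fluorescence ratio over at least 350 cells per image; gain fitted versus DMSO.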
# [11] = molecular target: Peroxisome proliferator-activated receptor gamma (Homo sapiens) (UniProt P37231); experiment: OT_PPARg_PPARgSRC1_1440: Odyssey Thera (OT) 24-hour Protein-Complementation Assay for Peroxisome Proliferator-activated Receptor Gamma/ SRC-1 Co-activator (AID 2283388)
# Method in brief: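 Cells carrying the PPARg/SRC-1 fragment-complementation reporter receive compound for 24 hours, are fixed and counterstained with Draq5, then imaged. Increased nuclear relative to cytoplasmic YFP fluorescence above DMSO baseline indicates binding activity.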
# [12] = CEETOX_H295R_11DCORT: CeeTox H295R High-throughput Steroidogenesis Assay for 11-Deoxycortisol (11DCORT) (AID 2283432; active = hit-call score of the fitted dose curve at least 0.9, where 1 is the maximum; inactive = score below 0.9;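 for AC50: 11-deoxycortisol secreted into the medium measured by LC-MS/MS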); conditions: actives raise or lower the signal
# Method in brief: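 H295R cells prestimulated 48 h with 10 uM forskolin, then exposed 48 h to chemical in 0.1% DMSO. 11-Deoxycortisol in medium quantified by HPLC-MS/MS after MTBE extraction; bidirectional fit versus DMSO. MTT viability read in same wells.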
# [13] = CEETOX_H295R_OHPREG: CeeTox H295R High-throughput Steroidogenesis Assay for OH-Pregnenolone (OHPREG) (AID 2283434; active = hit-call score of the fitted dose curve at least 0.9, where 1 is the maximum; inactive = score below 0.9); conditions: actives raise or lower the signal
# Method in brief: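 Human adrenal H295R cells were prestimulated 48 h with 10 uM forskolin, then exposed 48 h to chemical in 0.1% DMSO. Medium 17alpha-hydroxypregnenolone was quantified by HPLC-MS/MS after MTBE extraction; bidirectional fitting versus DMSO baseline.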
# [14] = molecular target: human Serotonin Transporter (SERT), SLC6A4 (gene 6532) (UniProt P31645); experiment: NVS_TR_hSERT: NovaScreen (NVS) Transporter Assay for human Serotonin Transporter (SERT) (AID 2283372)
# Method in brief: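 Radioligand binding to native SERT in human platelet membranes, read by filter-based scintillation counting 1 h after dosing. Primary screen in duplicate at 25 uM; actives followed up in concentration series; loss of signal versus DMSO baseline.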
# [15] = molecular target: mouse Estrogen Receptor alpha (Era), Esr1 (gene 13982) (UniProt P19785); experiment: NVS_NR_mERa: NovaScreen (NVS) Nuclear Receptor Binding Assay for mouse Estrogen Receptor alpha (Era) (AID 2283378);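 note: hit means loss of bound radioligand signal relative to DMSO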
# Method in brief: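 Measurements come from scintillation counting after filtration, taken 18 hours after chemicals were added to a cell-free mouse Era preparation with radioligand. Screening was duplicate at 25 uM, with concurrent positive and negative controls and confirmatory concentration series for actives.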
# [16] = molecular target: Estrogen receptor (Homo sapiens) (UniProt P03372); experiment: OT_ERa_GFPERaERE_0480: Odyssey Thera (OT) 8-hour HeLa Transcription Induction Assay for Estrogen Receptor (AID 2283381; active = hit-call score of the fitted dose curve at least 0.9, where 1 is the maximum; inactive = score below 0.9)
# Method in brief: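 HeLa cells expressing GFP reporter under estrogen response element, imaged 8 h after dosing. GFP induction quantified by high-content fluorescence microscopy image analysis; gain of signal fitted versus DMSO.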
# [17] = molecular target: Estrogen receptor (Homo sapiens) (UniProt P03372); experiment: OT_ERa_GFPERaERE_0120: Odyssey Thera (OT) 2-hour HeLa Transcription Induction Assay for Estrogen Receptor (AID 2283382)
# Method in brief: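 HeLa cells were dosed for 2 h, then GFP reporter induction was quantified by fluorescence microscopy with high-content image analysis. Gain of signal fitted against DMSO baseline.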
# [18] = molecular target: Bile acid receptor (Homo sapiens) (UniProt Q96RI1); experiment: OT_FXR_FXRSRC1_0480: Odyssey Thera (OT) 8-hour HEK293T Protein-Complementation Assay for Farnesoid X receptor/SRC-1 Co-activator (AID 2283383)
# Method in brief: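 HEK293T protein-fragment complementation assay: FXR and SRC-1 coactivator are fused to reporter fragments, and their interaction restores a fluorescent reporter. Readout was taken 8 h after dosing, with gain of signal fit relative to DMSO.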
# [19] = molecular target: Bile acid receptor (Homo sapiens) (UniProt Q96RI1); experiment: OT_FXR_FXRSRC1_1440: Odyssey Thera (OT) 24-hour HEK293T Protein-Complementation Assay for Farnesoid X receptor/SRC-1 Co-activator (AID 2283384)
# Method in brief: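 HEK293T cells, 24 h after chemical dosing. FXR–SRC-1 coactivator interaction read as fluorescence from protein-fragment complementation of a split reporter. Gain of signal fitted against DMSO baseline.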
# [20] = CEETOX_H295R_OHPROG: CeeTox H295R High-throughput Steroidogenesis Assay for OH-Progesterone (OHPROG) (AID 2283435; active = hit-call score of the fitted dose curve at least 0.9, where 1 is the maximum; inactive = score below 0.9); conditions: actives raise or lower the signal
# Method in brief: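 H295R adrenal cells prestimulated 48 h with 10 uM forskolin, then exposed 48 h to chemical (0.1% DMSO final). 17alpha-hydroxyprogesterone in medium quantified by HPLC-MS/MS; bidirectional fit versus DMSO, with MTT viability measured in the same wells.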
# Chain of Estrogen receptor (Homo sapiens) (P03372 whole entry, looked up): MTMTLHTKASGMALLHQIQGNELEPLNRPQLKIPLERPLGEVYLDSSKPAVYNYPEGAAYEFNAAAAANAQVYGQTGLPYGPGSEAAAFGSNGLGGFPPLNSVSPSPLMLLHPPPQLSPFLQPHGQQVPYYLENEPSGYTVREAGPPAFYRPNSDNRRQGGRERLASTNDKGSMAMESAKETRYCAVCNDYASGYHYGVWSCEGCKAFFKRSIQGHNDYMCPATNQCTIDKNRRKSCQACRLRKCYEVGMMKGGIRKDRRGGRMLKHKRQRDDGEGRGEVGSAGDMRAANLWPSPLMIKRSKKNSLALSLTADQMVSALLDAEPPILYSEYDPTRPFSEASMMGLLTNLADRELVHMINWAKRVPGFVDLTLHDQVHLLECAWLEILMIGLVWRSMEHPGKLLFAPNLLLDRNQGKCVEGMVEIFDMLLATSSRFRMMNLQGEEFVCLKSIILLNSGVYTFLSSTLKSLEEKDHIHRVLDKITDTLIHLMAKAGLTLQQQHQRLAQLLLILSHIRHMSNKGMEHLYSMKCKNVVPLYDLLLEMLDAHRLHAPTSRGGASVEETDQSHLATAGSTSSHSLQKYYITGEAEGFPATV
# Chain of Peroxisome proliferator-activated receptor gamma (Homo sapiens) (P37231 whole entry, looked up, the tested form may be a part): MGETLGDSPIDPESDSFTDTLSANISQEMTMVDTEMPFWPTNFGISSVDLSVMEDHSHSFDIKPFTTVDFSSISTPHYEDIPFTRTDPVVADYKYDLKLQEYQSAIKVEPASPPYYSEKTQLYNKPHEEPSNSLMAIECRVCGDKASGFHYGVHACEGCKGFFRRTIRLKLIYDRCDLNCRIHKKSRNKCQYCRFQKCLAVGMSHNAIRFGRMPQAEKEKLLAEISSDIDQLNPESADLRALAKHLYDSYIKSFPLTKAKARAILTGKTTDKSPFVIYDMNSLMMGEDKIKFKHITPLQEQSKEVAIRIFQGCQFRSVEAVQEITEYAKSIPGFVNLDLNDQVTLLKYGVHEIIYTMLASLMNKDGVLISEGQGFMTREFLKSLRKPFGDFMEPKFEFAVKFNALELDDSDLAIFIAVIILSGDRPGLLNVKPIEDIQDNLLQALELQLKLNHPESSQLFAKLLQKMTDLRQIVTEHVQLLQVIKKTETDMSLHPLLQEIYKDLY
# Chain of Estrogen receptor beta (Homo sapiens) (Q92731 whole entry, looked up, the tested form may be a part): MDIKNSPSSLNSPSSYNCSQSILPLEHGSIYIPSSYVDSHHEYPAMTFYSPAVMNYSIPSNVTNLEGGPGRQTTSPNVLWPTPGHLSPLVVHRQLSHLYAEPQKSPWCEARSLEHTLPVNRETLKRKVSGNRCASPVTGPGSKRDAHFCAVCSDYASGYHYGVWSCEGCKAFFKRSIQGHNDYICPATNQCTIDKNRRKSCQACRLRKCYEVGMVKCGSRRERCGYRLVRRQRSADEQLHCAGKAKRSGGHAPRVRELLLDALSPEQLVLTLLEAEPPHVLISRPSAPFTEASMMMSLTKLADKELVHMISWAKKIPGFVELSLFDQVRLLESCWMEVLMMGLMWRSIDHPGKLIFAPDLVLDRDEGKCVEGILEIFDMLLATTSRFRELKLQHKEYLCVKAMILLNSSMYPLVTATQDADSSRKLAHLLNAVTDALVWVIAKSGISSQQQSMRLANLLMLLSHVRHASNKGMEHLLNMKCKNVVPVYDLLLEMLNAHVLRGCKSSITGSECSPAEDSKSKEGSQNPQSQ
# Chain of Retinoic acid receptor RXR-alpha (Homo sapiens) (P19793 whole entry, looked up, the tested form may be a part): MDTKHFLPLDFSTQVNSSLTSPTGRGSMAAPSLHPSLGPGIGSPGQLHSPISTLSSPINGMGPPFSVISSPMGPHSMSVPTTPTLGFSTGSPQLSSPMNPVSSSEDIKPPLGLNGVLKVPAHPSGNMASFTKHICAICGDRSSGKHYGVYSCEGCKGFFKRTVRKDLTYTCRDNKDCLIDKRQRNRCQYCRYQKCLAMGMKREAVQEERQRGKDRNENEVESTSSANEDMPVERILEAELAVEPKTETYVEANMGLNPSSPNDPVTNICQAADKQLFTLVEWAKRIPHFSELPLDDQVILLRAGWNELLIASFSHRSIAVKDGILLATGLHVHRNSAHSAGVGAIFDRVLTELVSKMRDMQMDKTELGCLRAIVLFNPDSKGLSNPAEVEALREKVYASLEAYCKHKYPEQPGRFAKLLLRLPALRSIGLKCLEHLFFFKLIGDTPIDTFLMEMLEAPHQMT
# Chain of human Dopamine Transporter (DAT), SLC6A3 (gene 6531) (Q01959 whole entry, looked up): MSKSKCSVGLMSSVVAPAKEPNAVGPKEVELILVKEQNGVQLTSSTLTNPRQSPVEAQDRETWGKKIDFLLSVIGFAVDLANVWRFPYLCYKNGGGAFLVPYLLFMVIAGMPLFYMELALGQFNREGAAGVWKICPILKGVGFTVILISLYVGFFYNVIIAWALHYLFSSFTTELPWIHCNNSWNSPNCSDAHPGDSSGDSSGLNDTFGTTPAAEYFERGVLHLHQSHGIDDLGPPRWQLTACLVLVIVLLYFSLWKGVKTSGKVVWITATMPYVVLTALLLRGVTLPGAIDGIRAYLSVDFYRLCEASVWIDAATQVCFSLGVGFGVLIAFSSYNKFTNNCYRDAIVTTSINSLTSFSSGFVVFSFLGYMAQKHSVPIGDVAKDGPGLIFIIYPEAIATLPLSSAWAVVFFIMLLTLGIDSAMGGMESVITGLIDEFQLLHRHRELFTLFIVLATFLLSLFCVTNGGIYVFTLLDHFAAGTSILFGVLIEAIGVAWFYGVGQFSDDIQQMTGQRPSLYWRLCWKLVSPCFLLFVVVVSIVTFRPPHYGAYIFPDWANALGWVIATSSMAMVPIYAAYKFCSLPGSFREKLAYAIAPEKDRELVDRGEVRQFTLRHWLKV
# Chain of human Norepinephrine Transporter (NET), SLC6A2 (gene 6530) (P23975 whole entry, looked up): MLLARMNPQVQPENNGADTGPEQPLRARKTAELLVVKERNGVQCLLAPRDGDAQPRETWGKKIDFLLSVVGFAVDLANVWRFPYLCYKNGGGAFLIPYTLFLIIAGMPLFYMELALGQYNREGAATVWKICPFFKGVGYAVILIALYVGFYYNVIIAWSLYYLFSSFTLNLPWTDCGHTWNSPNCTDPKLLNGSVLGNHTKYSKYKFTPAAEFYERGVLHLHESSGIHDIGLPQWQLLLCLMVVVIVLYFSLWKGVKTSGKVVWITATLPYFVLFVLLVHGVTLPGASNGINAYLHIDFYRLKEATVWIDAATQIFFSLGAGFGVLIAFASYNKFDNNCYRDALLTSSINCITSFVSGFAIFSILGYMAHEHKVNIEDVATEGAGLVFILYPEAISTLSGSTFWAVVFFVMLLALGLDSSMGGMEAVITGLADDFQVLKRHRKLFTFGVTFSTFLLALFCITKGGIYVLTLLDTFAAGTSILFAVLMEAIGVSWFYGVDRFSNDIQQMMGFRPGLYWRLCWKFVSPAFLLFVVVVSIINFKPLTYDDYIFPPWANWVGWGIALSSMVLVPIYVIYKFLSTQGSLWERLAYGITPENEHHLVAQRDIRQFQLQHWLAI
# Chain of Bile acid receptor (Homo sapiens) (Q96RI1 whole entry, looked up, the tested form may be a part): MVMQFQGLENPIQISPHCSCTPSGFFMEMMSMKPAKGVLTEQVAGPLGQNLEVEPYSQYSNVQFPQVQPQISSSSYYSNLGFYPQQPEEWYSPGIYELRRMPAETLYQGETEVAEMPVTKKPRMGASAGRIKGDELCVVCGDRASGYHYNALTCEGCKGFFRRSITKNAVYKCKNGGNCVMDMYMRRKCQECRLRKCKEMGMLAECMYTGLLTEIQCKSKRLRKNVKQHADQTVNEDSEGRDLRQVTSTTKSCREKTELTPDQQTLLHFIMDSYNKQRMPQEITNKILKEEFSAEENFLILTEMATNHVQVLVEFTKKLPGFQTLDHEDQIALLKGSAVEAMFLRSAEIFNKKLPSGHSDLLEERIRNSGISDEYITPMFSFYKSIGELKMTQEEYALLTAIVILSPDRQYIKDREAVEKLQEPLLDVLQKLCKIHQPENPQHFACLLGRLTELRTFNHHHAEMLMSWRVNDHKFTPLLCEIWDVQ
# Chain of rat Serotonin Transporter (SERT), Slc6a4 (gene 25553) (P31652 whole entry, looked up): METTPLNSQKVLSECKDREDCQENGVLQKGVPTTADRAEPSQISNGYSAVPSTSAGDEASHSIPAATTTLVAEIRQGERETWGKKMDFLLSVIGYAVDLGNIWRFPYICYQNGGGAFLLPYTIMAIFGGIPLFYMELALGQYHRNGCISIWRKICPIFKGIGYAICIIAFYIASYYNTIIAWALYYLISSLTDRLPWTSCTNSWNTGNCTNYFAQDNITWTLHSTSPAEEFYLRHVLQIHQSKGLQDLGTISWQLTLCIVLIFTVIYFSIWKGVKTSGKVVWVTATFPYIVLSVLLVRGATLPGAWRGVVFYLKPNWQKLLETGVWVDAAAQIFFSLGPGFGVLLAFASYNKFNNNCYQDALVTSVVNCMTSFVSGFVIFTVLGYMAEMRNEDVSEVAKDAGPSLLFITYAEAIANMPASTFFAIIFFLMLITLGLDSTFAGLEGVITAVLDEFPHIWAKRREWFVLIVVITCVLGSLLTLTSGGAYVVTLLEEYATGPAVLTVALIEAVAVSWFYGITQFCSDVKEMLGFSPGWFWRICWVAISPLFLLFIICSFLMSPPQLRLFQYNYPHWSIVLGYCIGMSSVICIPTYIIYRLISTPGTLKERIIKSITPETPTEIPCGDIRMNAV
# Chain of Norway rat Vesicular Monoamine Transporter (VMAT2), neurotransmitter transporter, Slc18a2 (gene 25549) (Q01827 whole entry, looked up): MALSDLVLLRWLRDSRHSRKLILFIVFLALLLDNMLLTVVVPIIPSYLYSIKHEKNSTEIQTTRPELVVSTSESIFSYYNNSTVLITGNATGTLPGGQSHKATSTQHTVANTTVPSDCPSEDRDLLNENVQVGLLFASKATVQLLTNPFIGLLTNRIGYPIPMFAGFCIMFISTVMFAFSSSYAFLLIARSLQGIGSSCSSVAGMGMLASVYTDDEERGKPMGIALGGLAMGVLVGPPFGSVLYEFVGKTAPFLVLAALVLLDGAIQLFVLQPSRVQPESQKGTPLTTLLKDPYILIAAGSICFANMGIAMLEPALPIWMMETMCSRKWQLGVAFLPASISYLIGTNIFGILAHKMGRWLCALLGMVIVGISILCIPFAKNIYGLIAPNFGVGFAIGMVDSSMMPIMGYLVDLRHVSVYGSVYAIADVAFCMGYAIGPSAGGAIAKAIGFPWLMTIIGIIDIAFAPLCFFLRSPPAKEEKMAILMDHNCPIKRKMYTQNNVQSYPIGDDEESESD
smiles,measurement,setting,value
Oc1ccc(Cl)cc1Cc1ccccc1,AC50,[1],18.6 µM (active) [middle of 6 runs]
same,AC50,[2],3.69 µM (active) [middle of 8 runs]
same,outcome,[3],inactive
same,AC50,[4],13.8 µM (active)
same,outcome,[4],inactive
same,AC50,[5],3.98 µM (active) [middle of 6 runs]
same,outcome,[6],inactive
same,AC50,[7],12 µM (active)
same,outcome,[8],inactive
same,outcome,[9],inactive
same,outcome,[10],inactive
same,outcome,[11],inactive
same,AC50,[12],77.7 µM (active)
same,outcome,[13],inactive
COP(=S)(OC)Oc1ccc([N+](=O)[O-])cc1,AC50,[14],11.3 µM (active)
same,AC50,[2],25 µM (active)
same,AC50,[3],12.6 µM (active)
same,outcome,[15],inactive
same,outcome,[7],inactive
same,outcome,[16],inactive
same,outcome,[17],inactive
same,AC50,[18],36.8 µM (active)
same,AC50,[19],50 µM (active)
same,outcome,[8],inactive
same,outcome,[9],inactive
same,outcome,[10],inactive
same,outcome,[11],inactive
same,outcome,[13],inactive
same,AC50,[20],3.28 µM (active)
CC1(c2ccc(Oc3ccccc3)cc2)OC(=O)N(Nc2ccccc2)C1=O (stereo not drawn),outcome,[7],inactive
same,outcome,[16],inactive
same,outcome,[17],inactive
same,AC50,[18],1.94 µM (active)
same,AC50,[19],1.68 µM (active)
same,outcome,[10],inactive
same,outcome,[11],inactive
O=C(NC(=O)c1c(F)cccc1F)Nc1ccc(OC(F)(F)C(F)OC(F)(F)F)c(Cl)c1 (stereo not drawn),outcome,[7],inactive
same,outcome,[16],inactive
same,outcome,[17],inactive
same,outcome,[8],inactive
same,outcome,[9],inactive
same,outcome,[10],inactive
same,outcome,[11],inactive
same,outcome,[12],inactive
same,outcome,[13],inactive
same,outcome,[20],inactive
O=C(O)C(F)(F)C(F)(F)C(F)(F)C(F)(F)C(F)(F)C(F)(F)C(F)(F)F,outcome,[7],inactive
same,outcome,[8],inactive
same,outcome,[9],inactive
CCC(C)(NC(=O)c1cc(Cl)c(C)c(Cl)c1)C(=O)CCl (stereo not drawn),outcome,[7],inactive
same,AC50,[16],13.6 µM (active)
same,AC50,[17],45 µM (active)
same,outcome,[8],inactive
same,outcome,[10],inactive
same,outcome,[11],inactive
C[C@H]1[C@H](c2ccc(Cl)cc2)SC(=O)N1C(=O)NC1CCCCC1,outcome,[6],inactive
same,outcome,[7],inactive
same,outcome,[16],inactive
same,outcome,[17],inactive
same,outcome,[9],inactive
same,outcome,[10],inactive
same,outcome,[11],inactive
same,outcome,[12],inactive
same,outcome,[13],inactive
same,outcome,[20],inactive
CCc1ccc(C(=O)NN(C(=O)c2cc(C)cc(C)c2)C(C)(C)C)cc1,outcome,[7],inactive
same,outcome,[16],inactive
same,outcome,[17],inactive
same,outcome,[18],inactive
same,AC50,[19],10.6 µM (active)
same,outcome,[8],inactive
same,outcome,[9],inactive
same,outcome,[10],inactive
same,outcome,[11],inactive
same,outcome,[12],inactive
same,outcome,[13],inactive
same,outcome,[20],inactive
O=[N+]([O-])c1c(Cl)c(Cl)c(Cl)c(Cl)c1Cl,outcome,[7],inactive
same,outcome,[16],inactive
same,outcome,[17],inactive
same,outcome,[8],inactive
same,outcome,[10],inactive
same,outcome,[11],inactive
same,outcome,[12],inactive
same,outcome,[13],inactive
same,outcome,[20],inactive
OCCOc1ccccc1,outcome,[7],inactive
same,outcome,[16],inactive
same,outcome,[17],inactive
same,outcome,[18],inactive
same,outcome,[19],inactive
same,outcome,[8],inactive
same,outcome,[9],inactive
same,outcome,[10],inactive
same,outcome,[11],inactive
COP(=O)(OC)OC=C(Cl)Cl,outcome,[7],inactive
same,outcome,[16],inactive
same,outcome,[17],inactive
same,outcome,[8],inactive
same,outcome,[9],inactive
same,outcome,[10],inactive
same,outcome,[11],inactive
CNC(=O)/C=C(\C)OP(=O)(OC)OC,outcome,[7],inactive
same,outcome,[16],inactive
same,outcome,[17],inactive
same,outcome,[19],inactive
same,outcome,[8],inactive
same,outcome,[9],inactive
same,outcome,[10],inactive
same,outcome,[11],inactive
same,outcome,[12],inactive
same,outcome,[13],inactive
same,outcome,[20],inactive
